Measured values reported in PubChem BioAssay (NCATS).
Records with an inconclusive call do not appear. The source made the active and inactive calls. Unless noted, calls come from the whole dose curve; as a rule, active = well fitted curve in either direction with a large enough effect (not every such curve was filed as active); inconclusive = small, poorly fitted or top-dose-only effect, or another doubt; inactive = flat fitted curve, though single readings scatter.

Assays:
[1] = Cell Viability qHTS for small molecule stabilizers of the endoplasmic reticulum resident proteome (AID 1508629; active = well fitted curve in the direction sought with a large enough effect; an effect the other way counts as inactive or inconclusive;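 note: human SH-SY5Y neuroblastoma cells carrying the GLuc-SERCaMP reporter; compound exposure about 46 h in total before the viability read; % is set by controls: 0 for no effect and ±100 for the full control effect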); details: cell viability counter-screen, 100 nM thapsigargin for final 4 h
[2] = biological target: Lysosomal acid glucosylceramidase (Homo sapiens) (UniProt P04062); test: Glucocerebrosidase-p2 (AID 348; in the data active = potency below about 10 µM; note: potency is the fitted concentration of half-maximal effect); details: purified GBA, blue fluorogenic substrate, 40 min
In short: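 Compounds titrated from 0.6 nM upwards against 0.2 nM enzyme in pH 5.9 citric acid/KH2PO4, taurocholate, tween-20; blue fluorogenic substrate 80 uM, 40 min room temperature, stopped and read Ex 365/Em 440 for AC50.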

[3] = AP1 Signaling Pathway (AID 357); details: ME-180 AP-1-bla reporter, EGF-induced, beta-lactamase ratio, 5 h; at 7.69 µM (top of the series) unless noted;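 note: ME-180 reporter cells stimulated with EGF at its EC50 level; % is set by controls: 0 for no effect and ±100 for the full control effect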
In short: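 Beta-lactamase reporter under AP-1 response element, ME-180 background. Stimulus: EC50 EGF. Compound exposure 5 h, 37 °C. Detection: CCF4, 2.5 h RT, 460/530 nm. Values: AC50 from titration.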

[4] = biological target: Cytochrome P450 1A2 (Homo sapiens) (UniProt P05177); test: p450-cyp1a2 (AID 410; calls by dose curve; note: potency is the fitted concentration of half-maximal effect); details: recombinant CYP1A2, luciferin-ME demethylation, luminescence; series mostly up to 57 µM
In short: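 Human CYP1A2 (20nM) demethylated Luciferin-ME at its Km (100uM) in 100mM KPO4. After 10 min compound preincubation, NADPH regeneration ran the reaction 60 min at room temperature. Luciferin was read by luminescence, normalized to 57 uM furafylline.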

[5] = NFAT Signaling Pathway (AID 444); details: Jurkat NFAT-bla M1, carbachol, beta-lactamase ratio, 5 h; at 7.69 µM (top of the series) unless noted;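 note: carbachol stimulus at about its EC50 of 1 µM final; % is set by controls: 0 for no effect and ±100 for the full control effect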
In short: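 Jurkat cells carrying an NFAT-driven β-lactamase reporter and co-transfected muscarinic M1 receptor were treated with compound plus carbachol (1 uM final, an EC50 level) for 5 h at 37 °C. CCF4 loading followed for 1 h at RT; 460/530 nm ratio gave %activity.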

[6] = Stat Signaling Pathway (AID 446); details: ME-180 SIE beta-lactamase reporter, IL-6 stimulated, 5 h; at 7.69 µM (top of the series) unless noted;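 note: ME-180 cervical cancer cells given 40 pM IL-6 alongside compound; SIE-controlled beta-lactamase reporter measured as 460/530 nm FRET emission ratio; % is set by controls: 0 for no effect and ±100 for the full control effect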
In short: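 ME-180 SIE-bla cells; overnight plating; cpd + IL-6 40 pM, 5 h, 37 C; LiveBLAzer 2.5 h RT; 460/530 nm emission ratio. Normalized to 300 pM IL-6 and 125 nM JAK inhibitor controls.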

[7] = biological target: Mitogen-activated protein kinase 10 (Mus musculus) (UniProt Q61831); test: JNK3 AlphaScreen Assay (AID 530); details: JNK3 lysate, c-Jun phosphorylation; series mostly up to 57.1 µM
In short: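 JNK3 came from HepG2 lysates pre-activated with IL-1beta and TNF-alpha and phosphorylated biotinylated GST-cJun (1-79) at 10 uM ATP, pH 7.6, room temperature. Compounds were titrated. AlphaScreen signal used anti-phospho-cJun (Ser73) antibody.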

[8] = biological target: 3',5'-cyclic-AMP phosphodiesterase 4B (Homo sapiens) (UniProt Q07343); test: qHTS Assay for Inhibitors of PDE-IV (AID 607; active = well fitted activation curve with a large enough effect in the main read-out, with a control signal flat, not every such curve was filed as active; note: % of control where 0% means no effect); details: HEK293 ACTOne CNG channel cells, membrane potential fluorescence; series mostly up to 22.9 µM
In short: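 ACTOne HEK293 cells carry a modified cAMP-gated CNG channel and express endogenous PDE4; plated 1000 cells/well, compounds up to 22.9 uM final. Membrane-potential dye fluorescence (ex 535/em 590) was read; parental cells received 10 uM forskolin + 100 uM RO 20-1724.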

[9] = biological target: Cytochrome P450 3A4 (Homo sapiens) (UniProt P08684); test: qHTS Assay for Inhibitors and Substrates of Cytochrome P450 3A4 (AID 884; active = well fitted curve in the direction sought with a large enough effect; an effect the other way counts as inactive or inconclusive; note: potency is the fitted concentration of half-maximal effect; nearly all actives have a fitted effect of over 50% in size); details: recombinant CYP3A4, Luciferin-PPXE luminescence; series mostly up to 57.1 µM
In short: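 20 nM human CYP3A4 with 25 uM Luciferin-PPXE (at KM) in 200 mM KPO4, preincubated 10 min with compound; NADPH regeneration started a 60 min RT reaction. Luciferin detected by luminescence, normalized to 57 uM ketoconazole as full inhibition.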

[10] = Confirmation and Secondary Assay for Modulators of Hemoglobin Beta Chain Splicing at IVS2 654 locus (AID 910; active = well fitted curve in the direction sought with a large enough effect; an effect the other way counts as inactive or inconclusive;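 note: per-well total GFP intensity by laser scanning cytometry after 2-day treatment; % of control where 0% means no effect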); details: HeLa EGFP-654 splicing reporter, GFP fluorescence, 48 h; series mostly up to 38.3 µM
In short: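 HeLa cells stably carrying EGFP interrupted by mutant beta-globin IVS2-654 intron (CMV-driven) were treated with compound for 2 days at 37C; corrected splicing was scored as total peak GFP intensity per well (488 nm excitation, 500-520 nm emission).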

[11] = biological target: Ubiquitin carboxyl-terminal hydrolase 1 (Homo sapiens) (UniProt O94782); test: Inhibitors of USP1/UAF1: Pilot qHTS (AID 504865; active = well fitted curve in the direction sought with a large enough effect; an effect the other way counts as inactive or inconclusive;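 note: rhodamine fluorescence freed from ubiquitin-rhodamine substrate followed over time; top concentration of the series differs between compounds; % is set by controls: 0 for no effect and ±100 for the full control effect; nearly all actives have a fitted effect of over 35% in size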); details: purified USP1/UAF1, Ub-rhodamine cleavage fluorescence; series mostly up to 54.9 µM
In short: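 1nM USP1/UAF1 + cpd, 15 min RT; start w/ Ub-Rho 150nM final; kinetic FL 480/540 nm, 6 reads q60 s. Buffer 50mM HEPES pH 7.8, 0.5mM EDTA, 1mM TCEP, 0.01% Tween-20, 0.1 mg/ml BSA.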

[12] = Confirmatory qHTS for small molecule stabilizers of the endoplasmic reticulum resident proteome: Secreted ER Calcium Modulated Protein (SERCaMP) assay (AID 1508628; active = well fitted curve in the direction sought with a large enough effect; an effect the other way counts as inactive or inconclusive; note: nearly all actives have a fitted effect of over 40% in size; note: potency is the fitted concentration of half-maximal effect); details: SERCaMP secreted luciferase ER calcium/proteostasis reporter; series mostly up to 76.3 µM
In short: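 We seeded SH-SY5Y-GLuc-SERCaMP cells, added compounds (three concentrations in the primary run, eleven up to 76.6 uM in confirmation), incubated 16 h, depleted ER calcium with thapsigargin, and read luciferase 4 h later.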

[13] = biological target: Glucocorticoid receptor (Homo sapiens) (UniProt P04150); test: GR-GFP Redistribution (AID 450;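 active = compounds whose dose series gives a full or clear partial fitted curve of increased nuclear translocation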; note: potency is the fitted concentration of half-maximal effect); details: U2OS GR-GFP nuclear translocation, laser cytometry, 2 h
[14] = biological target: Glucocorticoid receptor (Homo sapiens) (UniProt P04150); test: GR-EFC Redistribution (AID 451; calls by dose curve; note: potency is the fitted concentration of half-maximal effect); details: CHO-K1 GR-EFC translocation, beta-gal luminescence, 2 h
In short: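 CHO-K1 cells stably expressing nuclear-localized β-gal enzyme acceptor and GR fused C-terminally to the enzyme donor fragment; ligand-driven nuclear translocation restores β-gal by complementation. Compounds titrated up to 46 uM final, 2 h at 37 °C; luminescence read.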

[15] = biological target: Cytochrome P450 3A4 (Homo sapiens) (UniProt P08684); test: qHTS Assay for Activators of Cytochrome P450 3A4 (AID 885; active = well fitted curve in the direction sought with a large enough effect; an effect the other way counts as inactive or inconclusive; note: nearly all actives have a fitted effect of over 65% in size); details: recombinant CYP3A4, Luciferin-PPXE luminescence, 60 min; series mostly up to 57.1 µM
In short: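 20nM CYP3A4 + 25uM Luciferin-PPXE (=KM), 200mM KPO4; cpd 10 min RT; NADPH regen, 60 min RT; stop w/ detection buffer, 20 min; luminescence. Normalized to 57 uM ketoconazole.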

[16] = qHTS Assay for Lipid Storage Modulators (AID 1519; calls by dose curve); details: Drosophila S3 cells, BODIPY lipid droplet/cell ratio, laser cytometry, cells loaded with oleic acid; for activity change, negative = inhibition: at 57.5 µM (top of the series)
In short: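 Cells seeded at 5,000 per well were treated with compounds over a concentration series and loaded with oleic acid (400 uM, as added). Lipid droplet fluorescence (488 nm excitation, 500-530 nm channel) was read by laser-scanning cytometry and normalized to 20 uM Triacsin C.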

[17] = measured here: cell count channel max response
[18] = measured here: lipid channel max response

Chain of Glucocorticoid receptor (Homo sapiens) (P04150 whole entry, looked up, the tested form may be a part): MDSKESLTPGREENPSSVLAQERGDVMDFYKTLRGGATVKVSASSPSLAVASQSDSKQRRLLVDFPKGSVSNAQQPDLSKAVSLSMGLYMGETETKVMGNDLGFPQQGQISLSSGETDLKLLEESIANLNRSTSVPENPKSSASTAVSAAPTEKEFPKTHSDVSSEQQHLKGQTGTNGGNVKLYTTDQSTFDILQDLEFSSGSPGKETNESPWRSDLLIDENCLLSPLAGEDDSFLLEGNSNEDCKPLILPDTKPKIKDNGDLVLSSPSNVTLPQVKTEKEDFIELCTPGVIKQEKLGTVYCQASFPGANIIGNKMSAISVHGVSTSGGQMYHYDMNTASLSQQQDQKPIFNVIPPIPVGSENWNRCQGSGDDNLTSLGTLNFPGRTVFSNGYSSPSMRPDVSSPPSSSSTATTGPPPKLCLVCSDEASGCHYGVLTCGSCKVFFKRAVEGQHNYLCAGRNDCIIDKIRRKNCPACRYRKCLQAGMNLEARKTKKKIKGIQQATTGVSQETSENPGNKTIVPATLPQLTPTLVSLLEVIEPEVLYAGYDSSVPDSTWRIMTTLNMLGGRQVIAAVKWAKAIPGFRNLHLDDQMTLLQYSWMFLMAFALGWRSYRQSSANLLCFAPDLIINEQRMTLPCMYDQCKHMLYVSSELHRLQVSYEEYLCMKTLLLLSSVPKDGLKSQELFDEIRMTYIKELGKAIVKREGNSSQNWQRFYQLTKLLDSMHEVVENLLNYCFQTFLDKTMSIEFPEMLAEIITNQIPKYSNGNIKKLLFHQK
Chain of Lysosomal acid glucosylceramidase (Homo sapiens) (P04062 whole entry, looked up): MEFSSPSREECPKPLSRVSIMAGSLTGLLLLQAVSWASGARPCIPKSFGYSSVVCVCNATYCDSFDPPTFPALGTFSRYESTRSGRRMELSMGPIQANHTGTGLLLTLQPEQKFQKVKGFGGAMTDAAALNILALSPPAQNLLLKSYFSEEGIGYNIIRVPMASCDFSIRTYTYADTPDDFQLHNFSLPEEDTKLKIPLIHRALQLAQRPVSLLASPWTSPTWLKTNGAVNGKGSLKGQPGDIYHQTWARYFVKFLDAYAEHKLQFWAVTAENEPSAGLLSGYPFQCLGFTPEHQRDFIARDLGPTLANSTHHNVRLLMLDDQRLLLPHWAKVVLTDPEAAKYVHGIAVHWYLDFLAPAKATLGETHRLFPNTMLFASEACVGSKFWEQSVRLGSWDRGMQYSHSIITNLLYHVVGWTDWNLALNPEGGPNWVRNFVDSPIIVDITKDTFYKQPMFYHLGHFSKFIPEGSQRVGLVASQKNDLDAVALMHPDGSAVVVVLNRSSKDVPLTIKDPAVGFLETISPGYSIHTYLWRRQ
Chain of Cytochrome P450 3A4 (Homo sapiens) (P08684 whole entry, looked up): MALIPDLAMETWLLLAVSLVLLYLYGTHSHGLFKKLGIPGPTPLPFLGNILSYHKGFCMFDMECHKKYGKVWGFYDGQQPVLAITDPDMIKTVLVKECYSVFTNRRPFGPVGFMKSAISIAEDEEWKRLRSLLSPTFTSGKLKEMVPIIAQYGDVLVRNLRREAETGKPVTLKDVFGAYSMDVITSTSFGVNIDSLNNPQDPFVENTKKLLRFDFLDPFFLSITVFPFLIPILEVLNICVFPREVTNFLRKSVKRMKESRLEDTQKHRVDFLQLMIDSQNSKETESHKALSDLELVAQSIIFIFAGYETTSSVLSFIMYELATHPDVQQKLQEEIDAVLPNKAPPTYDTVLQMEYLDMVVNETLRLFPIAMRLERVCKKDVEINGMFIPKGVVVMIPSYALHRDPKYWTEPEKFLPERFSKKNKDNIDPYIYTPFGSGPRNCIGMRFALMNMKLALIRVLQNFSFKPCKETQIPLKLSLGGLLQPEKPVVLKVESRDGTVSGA
Chain of 3',5'-cyclic-AMP phosphodiesterase 4B (Homo sapiens) (Q07343 whole entry, looked up): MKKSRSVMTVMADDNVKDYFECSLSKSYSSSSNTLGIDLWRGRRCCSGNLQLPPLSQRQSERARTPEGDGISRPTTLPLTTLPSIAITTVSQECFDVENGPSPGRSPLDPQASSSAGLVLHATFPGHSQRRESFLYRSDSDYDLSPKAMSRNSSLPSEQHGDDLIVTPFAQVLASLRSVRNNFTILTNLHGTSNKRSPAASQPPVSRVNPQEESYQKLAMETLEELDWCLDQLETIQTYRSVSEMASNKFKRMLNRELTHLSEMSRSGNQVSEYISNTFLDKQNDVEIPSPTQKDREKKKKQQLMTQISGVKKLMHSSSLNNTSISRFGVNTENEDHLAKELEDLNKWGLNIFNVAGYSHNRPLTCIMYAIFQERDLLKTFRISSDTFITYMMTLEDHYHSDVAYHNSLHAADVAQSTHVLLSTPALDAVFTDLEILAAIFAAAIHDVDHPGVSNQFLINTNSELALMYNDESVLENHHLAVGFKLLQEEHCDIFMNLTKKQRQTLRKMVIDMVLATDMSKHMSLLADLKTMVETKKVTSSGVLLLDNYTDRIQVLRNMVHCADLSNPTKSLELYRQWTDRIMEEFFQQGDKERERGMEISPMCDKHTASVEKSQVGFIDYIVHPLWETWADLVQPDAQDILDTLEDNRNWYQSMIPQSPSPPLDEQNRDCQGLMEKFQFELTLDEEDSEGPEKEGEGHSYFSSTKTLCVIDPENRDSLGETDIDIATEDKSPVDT
Chain of Cytochrome P450 1A2 (Homo sapiens) (P05177 whole entry, looked up): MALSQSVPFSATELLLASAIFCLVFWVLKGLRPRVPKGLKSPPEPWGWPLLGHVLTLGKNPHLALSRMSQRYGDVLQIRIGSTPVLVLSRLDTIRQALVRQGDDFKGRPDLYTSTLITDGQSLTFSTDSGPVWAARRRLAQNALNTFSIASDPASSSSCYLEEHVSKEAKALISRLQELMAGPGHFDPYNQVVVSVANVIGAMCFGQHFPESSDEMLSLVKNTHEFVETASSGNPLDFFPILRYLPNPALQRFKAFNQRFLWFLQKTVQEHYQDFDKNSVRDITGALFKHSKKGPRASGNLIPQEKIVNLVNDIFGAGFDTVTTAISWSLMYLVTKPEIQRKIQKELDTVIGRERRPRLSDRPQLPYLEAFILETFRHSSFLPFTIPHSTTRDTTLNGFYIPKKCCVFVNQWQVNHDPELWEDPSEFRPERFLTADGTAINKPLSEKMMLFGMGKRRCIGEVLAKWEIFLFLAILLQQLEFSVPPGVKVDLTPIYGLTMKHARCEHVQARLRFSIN
Chain of Ubiquitin carboxyl-terminal hydrolase 1 (Homo sapiens) (O94782 whole entry, looked up): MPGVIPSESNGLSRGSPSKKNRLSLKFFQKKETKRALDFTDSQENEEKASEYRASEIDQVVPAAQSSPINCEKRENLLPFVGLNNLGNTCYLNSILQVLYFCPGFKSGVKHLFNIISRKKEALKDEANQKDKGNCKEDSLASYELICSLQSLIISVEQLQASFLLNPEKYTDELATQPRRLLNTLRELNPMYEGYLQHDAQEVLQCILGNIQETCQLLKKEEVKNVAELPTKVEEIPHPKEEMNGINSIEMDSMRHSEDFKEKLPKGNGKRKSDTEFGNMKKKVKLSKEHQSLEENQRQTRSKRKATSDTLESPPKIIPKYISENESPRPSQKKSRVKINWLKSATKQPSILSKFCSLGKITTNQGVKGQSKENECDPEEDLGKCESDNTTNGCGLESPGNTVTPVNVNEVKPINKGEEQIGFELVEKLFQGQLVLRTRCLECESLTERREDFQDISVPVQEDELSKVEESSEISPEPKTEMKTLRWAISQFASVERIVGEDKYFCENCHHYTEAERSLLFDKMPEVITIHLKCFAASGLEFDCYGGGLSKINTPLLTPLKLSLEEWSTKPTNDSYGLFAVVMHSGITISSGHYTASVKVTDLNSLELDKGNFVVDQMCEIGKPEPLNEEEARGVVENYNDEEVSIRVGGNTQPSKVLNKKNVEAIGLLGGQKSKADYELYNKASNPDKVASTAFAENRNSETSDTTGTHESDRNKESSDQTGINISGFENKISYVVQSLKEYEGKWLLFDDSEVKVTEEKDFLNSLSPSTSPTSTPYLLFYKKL

COc1cccc(CN2CCN(C(=O)c3ccc(-c4ccccc4)cc3)CC2)c1OC
inactive: max response [1] 10.7%

c1ccc2c(N3CCNCC3)nc(-c3ccc4c(c3)OCO4)nc2c1
active: Potency [4] 12.6 µM | Potency [9] 7.94 µM | Potency [12] 20 µM
inactive: Potency [2] > 11.4 µM | activity change, negative = inhibition [3] 14.9% | activity change, negative = inhibition [5] 11.9% | activity, negative = inhibition [6] 7.14% | outcome [7] | Potency [8] | outcome [10] | Potency [11]

CN1CCN(c2nc(-c3cccc(C#N)c3)nc3ccccc23)CC1
inactive: Potency [2] > 11.4 µM | activity change, negative = inhibition [3] 9.54% | activity change, negative = inhibition [5] -2.42% | activity, negative = inhibition [6] 21.4% | Potency [13] > 46 µM | Potency [14] > 46 µM | outcome [7] | Potency [15] | outcome [10] | activity change, negative = inhibition [16] 8.44%
active: Potency [4] 1.58 µM | Potency [12] 12.6 µM
3.27%: max response [16, 17]
7.86%: max response [16, 18]

c1ccc(-c2cccc(N3CC4(CCNCC4)C3)c2)cc1
inactive: Potency [2] > 11.4 µM | activity change, negative = inhibition [3] 14.2% | activity change, negative = inhibition [5] 6.24% | activity, negative = inhibition [6] 3.73% | Potency [8] | activity change, negative = inhibition [16] -6.46% | max response [1] -13.3%
-10.1%: max response [16, 18]
active: Potency [4] 12.6 µM
-7.34%: max response [16, 17]

N#Cc1cccc(-c2nc(N3CCNCC3)c3ccccc3n2)c1
inactive: Potency [2] > 11.4 µM | activity change, negative = inhibition [3] 5.75% | activity change, negative = inhibition [5] 10.9% | activity, negative = inhibition [6] 11.7% | Potency [13] > 46 µM | Potency [14] > 46 µM | outcome [7] | Potency [8] | Potency [15] | outcome [10] | activity change, negative = inhibition [16] 6.61% | Potency [11]
active: Potency [4] 2.51 µM | Potency [12] 11.2 µM
6.46%: max response [16, 17]
11.8%: max response [16, 18]

Cc1noc(C)c1-c1nc(N2CCNCC2)c2ccccc2n1
inactive: Potency [2] > 11.4 µM | activity change, negative = inhibition [3] 18.5% | activity change, negative = inhibition [5] -3.25% | activity, negative = inhibition [6] 13.9% | Potency [13] > 46 µM | Potency [14] > 46 µM | outcome [7] | Potency [8] | outcome [10] | activity change, negative = inhibition [16] 9.99%
active: Potency [12] 14.1 µM
19.2%: max response [16, 18]
11.4%: max response [16, 17]

COCCn1c(=O)c(-c2ccccc2)nc2cnc(OCc3ccccc3)nc21
inactive: Potency [2] > 11.4 µM | activity change, negative = inhibition [3] -11.6% | activity change, negative = inhibition [5] 0.0505% | activity, negative = inhibition [6] -5.1% | Potency [13] > 9.22 µM | Potency [14] > 46 µM | Potency [8]
active: Potency [12] 39.8 µM

Cc1ccc(P(=O)(CSC(=N)N)c2ccc(C)cc2)cc1
inactive: Potency [12]
